Assay outcomes (PubChem)
Compounds with a hit are over-represented: about 1.5% of the library has one in this group of screens.
CD11b adhes enh = enhancers of human CD11b/CD18 binding to fibrinogen; hit rate 0.07% among 93,000; AID 1499; activation, % at 10 µM; P05107+P11215; K562 CD11b/CD18 adhesion to fibrinogen, ATPlite luminescence;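 active = 10 µM primary screen giving 50% or more activity, confirmed by 40% or more on retest at that dose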
HePTP inh = human HePTP phosphatase inhibition | P35236 | recombinant HePTP phosphatase activity, OD absorbance | inhibition, % at 20 µM | hit rate 0.64% among 110,000 | AID 521; in the data active = inhibition above about 50%;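 note: plate controls were vehicle for no effect and reference inhibitor for full effect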
Mac1 fbg inh = inhibitors of human CD11b/CD18 binding to fibrinogen. inhibition, % at 10 µM. AID 1497. hit rate 0.54% among 93,000. P05107+P11215. K562 CD11b/CD18 adhesion to fibrinogen, ATPlite luminescence; Mn2+ added to activate the integrin;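 active = primary inhibition of 50% or more at 10 µM, then 40% or more on retest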
PLAP act = human PLAP activation. purified PLAP enzyme, luminescent substrate read-out; active compounds read high. activation fold at 20 µM. hit rate 1.2% among 96,000. AID 696; in the data active = activation fold above about 2
Target sequence (P05187 whole entry, looked up): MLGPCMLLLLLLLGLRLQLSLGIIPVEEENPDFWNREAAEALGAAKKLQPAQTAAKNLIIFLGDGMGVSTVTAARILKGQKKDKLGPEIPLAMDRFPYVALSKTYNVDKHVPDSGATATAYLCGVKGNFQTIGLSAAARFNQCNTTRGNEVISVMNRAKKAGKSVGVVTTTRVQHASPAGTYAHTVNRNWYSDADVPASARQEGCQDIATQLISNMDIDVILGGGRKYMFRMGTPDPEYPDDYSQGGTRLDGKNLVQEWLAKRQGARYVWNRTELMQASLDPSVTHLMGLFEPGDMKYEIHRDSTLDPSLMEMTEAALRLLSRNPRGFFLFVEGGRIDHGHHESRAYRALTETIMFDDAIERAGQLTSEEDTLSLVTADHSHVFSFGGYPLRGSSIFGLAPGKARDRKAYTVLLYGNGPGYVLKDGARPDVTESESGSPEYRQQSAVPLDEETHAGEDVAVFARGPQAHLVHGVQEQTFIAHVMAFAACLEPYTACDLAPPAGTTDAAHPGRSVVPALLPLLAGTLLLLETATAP
Numbers without * were called inactive; · = not tested or not shown; ! = a repeat was not active.

SMILES | CD11b adhes enh | HePTP inh | Mac1 fbg inh | PLAP act
Cc1cc(Br)ccc1NC(=O)CNC(=O)CSc1n[nH]c(N)n1 | 1 | 6 | -16 | 1.9
CCOC(=O)c1[nH]cnc1C(=O)Nc1ccccn1 | 0 | 4 | 9 | 1.8
Cc1ccc(C(C)C)c(OCC(=O)Nc2ccc(OC(F)(F)F)cc2)c1 | · | 83* | · | ·
CCOC(=O)C1CCN(Cc2ccc(F)cc2)CC1 | · | 6 | · | ·
O=C1N=C(N=Nc2c(O)[nH]c3ccccc23)S/C1=C/c1ccc(Br)cc1 | · | 103* | · | ·
O=C1NN(c2ccc(F)c(Cl)c2)C(=O)/C1=C\c1ccco1 | · | 99* | · | ·
O=C(CSCC(=O)N1CCCCC1)Nc1nc(-c2ccc(Cl)s2)cs1 | -8 | 6 | 84* | 1.3
CCCCc1nc(SCC(=O)Nc2ccc(S(N)(=O)=O)cc2)n[nH]1 | -3 | -4 | -23 | 2*
Cc1cc(F)ccc1S(=O)(=O)Nc1ccccc1C(=O)Nc1ncn[nH]1 | -6 | 7 | -15 | 2.9*
CC1CCN(C(C(=O)Nc2ccc3c(c2)OCO3)c2ccccc2)CC1 (centres undefined) | -1 | 6 | 1 | 2.2*
C/C(=N\N1CCN(Cc2ccc(C)cc2)CC1)c1ccccc1O | · | -2 | · | ·
Cc1cc(N)ccc1-n1c(C)ccc1C | 21 | 8 | 23 | 1.2
CCN1CCN(c2nc3ccccc3nc2C(C#N)S(=O)(=O)c2ccc(C)c(C)c2)CC1 (centres undefined) | -4 | · | 3 | 2*
Cc1cc(NC(=O)CSc2nc3cc(Cl)ccc3s2)no1 | 61 | · | -6 | 0.5
Cc1cc(C)nc(Nc2nc3ccccc3[nH]2)n1 | -3 | 2 | · | 1.3
Cc1csc(-c2cc3ccc(O)c(CN4CC5(C)CC4CC(C)(C)C5)c3oc2=O)n1 (centres undefined) | · | 76* | · | ·
COc1ccc(-c2[nH]ncc2/C=C(\C#N)C(=O)NC2CC2)cc1 | -4 | · | -1 | 2.6*
Cc1ccc(C)n1-c1cc(C(=O)O)ccc1Cl | · | 103* | · | ·
CCN(CCNC(=O)C1CCN(Cc2nc(-c3cccc(Cl)c3)oc2C)CC1)c1ccccc1 | -2 | 8 | 36 | 2*
O=C1NC(=S)N/C1=C/c1ccc(-c2cccc(Cl)c2Cl)o1 | · | 13 | · | ·
O=C(O)CCCC(=O)OCc1ccco1 | · | 102* | · | ·
CCc1ccc(C(=O)/C=C/c2ccc(-c3cccc([N+](=O)[O-])c3)o2)cc1 | · | -2 | · | ·
CCOC(=O)c1cn(-c2nc(-c3ccc(Cl)c(Cl)c3)cs2)c2c(F)c(N3CCOCC3)c(F)cc2c1=O | 52* | · | 6 | 1.2
Cc1ccc(C2=NNC(c3ccc(Cl)cc3)S2)cc1 (centres undefined) | · | 6 | · | ·
CCC(Sc1nc2ccccc2[nH]1)C(=O)Nc1cc(C)on1 (centres undefined) | -1 | 4 | -3 | 2.1*
SMILES | CD11b adhes enh | HePTP inh | Mac1 fbg inh | PLAP act
CN(C)c1cccc2c(C(NS(=O)(=O)c3ccccc3)C(Cl)(Cl)Cl)ccc(N(C)C)c12 (centres undefined) | · | 8 | · | ·
CC(C)CC(/C(O)=C(\C#N)c1nc2ccccc2[nH]1)N1C(=O)c2ccccc2C1=O (centres undefined) | -7 | 2 | 18 | 2.1*
Cc1cc(Nc2ccccc2)nc(NCc2ccccc2)n1 | -10 | · | 100 | ·
CCc1nc(SCC(=O)NNC(=O)C(C)C)c2ccccc2n1 | 4 | · | -10 | 2*
O=C(O)CN1C(=O)/C(=C\c2ccc(Cl)c(Cl)c2)SC1=S | · | -2 | · | ·
COc1ccccc1OCC(=O)N1CCN(c2ccccc2OC)CC1 | 0 | -8 | 6 | 1.2
Cc1cccc(C)c1OCCCCc1c(C)n[nH]c1C | -7 | -9 | 22 | 1.2
Clc1cccc(Nc2c3c(nc4ncnn24)CCC3)c1 | 0 | 4 | -54 | 2*
COc1ccc(OC)c(S(=O)(=O)N2CCC(C(=O)Nc3cc(C)ccc3C)CC2)c1 | -1 | · | -1 | 1.3
N#Cc1c(N)nc2c(c1-c1ccc(F)cc1)CCCCCC2 | · | -1 | · | ·
Nc1cc(-c2ccc(Br)cc2)nn1S(=O)(=O)c1ccccc1 | 5 | 1 | -11 | 0.8
CN(/C=C/C=C1\CC/C(=C\C=C\N(C)c2ccccc2)C1=O)c1ccccc1 | · | 98* | · | ·
COc1ccccc1N1C(=O)C(=Cc2cccn2C)C(=O)NC1=S | · | 102* | · | ·
CCN(CC)CCCNc1nc2cc(OC)c(OC)cc2c2nc(-c3cccnc3)nn12 | -6 | · | 2 | 1.5
Cc1cc(NC(=O)c2ccc(Cn3nc(C)c(Br)c3C)o2)no1 | 0 | 3 | -16 | 0.9
CC1=C/C(=N\N=C2\NC(=O)C(CC(=O)Nc3ccc(Cl)cc3)S2)CC(C)(C)C1 (centres undefined) | · | -5 | · | ·
CCOc1ccc(OCC)c(NC(=O)C2CCCN(S(=O)(=O)c3c(C)n[nH]c3C)C2)c1 (centres undefined) | -3 | 4 | -8 | 2*
Cc1[nH]c2ccc(-c3n[nH]c(=S)n3C)cc2c1C | -4 | 9 | 1 | 1.8
O=c1c2ccccc2nc(N/N=C/c2c(O)ccc3ccccc23)n1O | -6 | · | 58* | 1.8
C[n+]1cccc(C(=O)NCCO)c1 | · | 5 | · | ·
Cc1cccc(NC(=S)NNC(=O)c2ccco2)c1 | 3 | · | 3 | 2.1*
O=C(N/N=C\c1cc(Cl)cc([N+](=O)[O-])c1O)c1ccc(Br)cc1 | · | 65* | · | ·
Cc1ccc(-c2cc(-c3ccccc3Cl)[nH]n2)c(O)c1 | -10 | 1 | 60 | 1.2
O=C(NCc1ccccc1)c1ccc(-c2ccc([N+](=O)[O-])cc2)o1 | · | -13 | · | ·
CCOC(=O)C1=C(C)N=c2s/c(=C\c3ccc([N+](=O)[O-])o3)c(=O)n2C1c1ccc(OC)cc1 (centres undefined) | · | 52* | · | ·
SMILES | CD11b adhes enh | HePTP inh | Mac1 fbg inh | PLAP act
Cc1ccc(Cl)cc1NC(=O)COc1ccc2ccccc2c1 | · | 4 | · | ·
O=C1C(=O)N(c2cccnc2)C(c2ccccc2[N+](=O)[O-])/C1=C(\O)c1ccc(Cl)cc1 (centres undefined) | · | -8 | · | ·
CN1CC(=O)NC1=NC(=O)C12CC3CC(CC(C3)C1)C2 | 0 | 0 | -12 | 2.6*
Cc1ccc(/C=C2\C=C(c3ccc(Cl)cc3)OC2=O)o1 | · | 82* | · | ·
Cc1cc(C)nc(SCC(=O)Nc2ccccc2C)n1 | · | 8 | · | ·
Cc1ccccc1-c1noc(-c2ccc(Cl)cc2)n1 | · | · | · | 0.9
Cc1cc(N[C@@H]2O[C@@H](C)[C@H](O)[C@@H](O)[C@H]2O)c([N+](=O)[O-])cc1C | · | -21 | · | ·
COCCCn1c(Cc2csc(Nc3cccc(Cl)c3)n2)nnc1SCC(=O)OC | -1 | 19 | 3 | 2*
N#C/C(=C\c1ccc(N2CCCC2)c([N+](=O)[O-])c1)c1nc2ccccc2[nH]1 | 113* | · | 3 | 0.9
Cn1c(CN2CCCCC2)nc2cc(NC(=O)c3ccccc3)ccc21 | 3 | 4 | -16 | 1.5
COc1ccc(C)cc1NC(=O)CN1CCN(C/C=C/c2ccccc2)CC1 | 0 | · | 26 | 2.3*
COc1ccc(NC(=O)C2=C(C)NC(=S)NC2c2ccccc2F)cc1 (centres undefined) | · | 5 | · | ·
O=C(O/N=C/c1ccc([N+](=O)[O-])cc1)c1cccs1 | · | -1 | · | ·
COc1ccc(C/C(O)=C(\C#N)c2nc3ccccc3[nH]2)cc1OC | -2 | 2 | -3 | 2.7*
Cc1ccc(C(=O)N2CCC(Cc3ccccc3)CC2)o1 | · | 9 | · | ·
O=C(O)c1ccc(-c2ccc(/C=C3\SC(=S)N(c4ccc([N+](=O)[O-])cc4)C3=O)o2)cc1 | · | 103* | · | ·
Cc1nc(SCC(=O)NC2CCCCC2)n[nH]1 | · | 7 | · | ·
Cn1cc(Br)c(C(=O)NNC(=O)c2cccc(Br)c2)n1 | · | · | · | 2.3*
